Bioassay records deposited in PubChem by several laboratories.
The list is not random: actives were taken first. Their share in the collection is about 1.6%.
Rce1 inhib = inhibitors of yeast Ras-converting enzyme; Q03530; yeast membranes, quenched prenylated peptide cleavage fluorescence; calls only; 290,000 compounds, 0.27% hits; AID 2563;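 active means fall in fluorescence gain of 50% or more versus controls, with final raw signal at or below 3038400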;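 further: plate controls were neutral control wells for no effect and wells lacking membranes for full effect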
GC-B act = GC-B (human) receptor activation | activation, % at 10 µM | HEK293-GC-B cells, CNP EC30, cGMP TR-FRET; 0% at EC30 CNP, 100% saturating CNP | AID 1920062 | 370,000 compounds, 0.11% hits | P20594;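 active means activation at 10 µM reaching about 35% in either raw or pattern-adjusted values, limit read from the data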
GC-A act = GC-A (human) enzyme activation; P16066; HEK293 GC-A cells, cGMP TR-FRET, EC30 ANP; 0% at EC30 ANP, 100% saturating ANP; activation, % at 10 µM; 370,000 compounds, 0.14% hits; AID 1671463; in the data active means activation above about 40%
Efflux pump inh = antifungal efflux pump inhibition, Nile Red retention. inhibition, % at 10 µM. AID 485275. S. cerevisiae Candida pump triplex. 330,000 compounds, 0.44% hits;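 active means plate passing quality check with inhibition over a set limit, or well fluorescence over plate mean plus 4 SD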;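 further: Nile Red retained in pooled yeast measured as flow cytometry median fluorescence; 0% = buffer negative control and 100% = Enniatin B positive control; higher means more Nile Red kept so more efflux inhibition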
V-ATPase pH = regulators of yeast V-ATPase proton transport; S. cerevisiae, pHLuorin cytosolic pH fluorescence; AID 504577; response, % at 10 µM; 350,000 compounds, 0.37% hits; in the data active means response mostly above about 7.3%, no sharp cut-off; inactive means mostly below about 5.4%; further: actives read high
NSD2 inh = NSD2 (human) methyltransferase inhibition. inhibition, % at 12.5 µM. 310,000 compounds, 0.54% hits. O96028. NSD2 peptide methylation, AlphaScreen, 120 min. AID 743445; in the data active means inhibition above about 50%
The depositor's hits bear a star; i = inactive; / = no result given; + = active, no number.

SMILES | Rce1 inhib | GC-B act | GC-A act | Efflux pump inh | V-ATPase pH | NSD2 inh
Clc1ccc(-c2nc3ncccn3c2Nc2ccc3c(c2)OCCO3)cc1 | i | 41.6* | 44.6* | -0.1 | 7.2 | 1.7
CN1CCN(C(c2ccccn2)c2cc(Cl)c3cccnc3c2O)CC1 (stereo not given) | i | -7.2 | -5.7 | 0.0 | -0.1 | 22.0
C=CCn1cc(/C=N/NC(=O)COc2cccc3cccnc23)c2ccccc21 | i | 0.3 | 0.9 | 0.0 | -0.6 | 1.0
O=C(NC1CCN(C(=O)Nc2cccc(Cl)c2)CC1)C1CCCCC1 | i | 3.1 | -0.6 | 0.0 | 15.1* | /
COc1ccc(-c2csc3ncnc(N4CCN(S(=O)(=O)c5ccc(C(C)=O)cc5)CC4)c23)cc1 | i | -3.3 | -4.0 | 0.5 | 17.0* | 0.9
CCc1nnc(NC(=O)C2CCCC2)s1 | / | / | / | / | / | -1.6
Cc1ccc(Nc2c(-c3ccc(C)o3)nc3cnccn23)cc1 | i | 39.7* | 30.0 | -0.1 | -1.9 | /
CCOC(=O)Cc1nc(N2CCCN(C(C)=O)CC2)c2c(C)c(C(=O)OCC)sc2n1 | / | 9.0 | 1.3 | / | / | -1.6
CCCCCC(=O)Nc1cc(S(=O)(=O)O)cc2cc(S(=O)(=O)O)cc(O)c12 | / | 0.6 | -2.5 | / | -0.2 | 105.0*
O=C(Cc1ccccc1Cl)c1ccccc1 | / | 1.3 | 1.1 | / | -0.9 | -2.8
COc1cccc(NC(=O)Nc2cccn(Cc3ccc(C)cc3)c2=O)c1 | + | 1.2 | -1.1 | 0.0 | -2.6 | 7.7
O=[N+]([O-])c1cc2no[n+]([O-])c2cc1N1CCCCC1 | / | 20.1 | 42.3* | / | 42.1* | 24.2
Cc1ccc(CNc2nc(C)nc3sc4c(c23)CCC4)cc1 | i | 45.2* | 40.3* | 0.0 | 0.8 | -1.7
CN1Cc2nnn(Cc3ccccc3)c2-c2cc(N3CCCC3)ccc2S1(=O)=O | / | -17.8 | -15.5 | / | / | /
O=C(CSc1nc2ccccc2c(=O)n1-c1ccc(SC(F)F)cc1)Nc1ccc(N2CCOCC2)cc1 | i | 1.0 | -2.0 | -0.1 | 2.6 | -1.7
CCCCCCCCN1C(=O)[C@@H](CC(=O)NCc2ccccc2)C[C@@]2(C(=O)OC)C1=C[C@H](COCc1ccccc1)O[C@@H]2C | / | -4.0 | -3.4 | / | / | /
Cc1ccc(-n2c(SCC(=O)Nc3ccc(S(=O)(=O)Nc4cc(C)nc(C)n4)cc3)nnc2-c2ccc(C(C)(C)C)cc2)cc1 | / | 5.8 | -4.3 | / | / | -0.7
COc1cc(/C=C2\C(=O)N(CCC#N)N=C2C)ccc1OCC(=O)Nc1ccccc1 | i | 46.7* | 53.1* | -0.4 | -0.6 | 43.6
O=C(Nc1nc2c(Br)cc(Br)cc2c(=O)s1)c1ccco1 | i | 35.2* | 77.5* | 0.1 | 0.4 | -0.3
C[C@H](CCCCC1(C)OCCO1)CCC(=O)N(c1ccccc1)c1ccccc1 | / | -6.8 | -8.8 | / | / | /
COc1ccc2c(c1)C(NC(=O)C(F)(F)F)CC21CCCCC1 (stereo not given) | / | -6.8 | 0.0 | / | / | -1.6
Cc1ccccc1NC(=O)c1cc2ccccc2o1 | i | -0.8 | 0.3 | -0.1 | 14.1* | -3.5
CCOC(=O)c1cc2c(=O)n3cccc(C)c3nc2n(CC(C)C)c1=NC(=O)c1ccco1 | + | -4.0 | 1.0 | 0.1 | -1.9 | -0.6
CCCCn1cnc2c(c1=O)c1nc3ccccc3nc1n2Cc1ccc2c(c1)OCO2 | i | 52.3* | 51.6* | 0.0 | 1.5 | 0.5
CCOC(=O)[C@@]12CN(C(=O)OC(C)(C)C)CC=C1N(Cc1ccc(OC)cc1)C(=O)[C@H]2CC(=O)NCc1cccs1 | / | -4.9 | -3.0 | / | / | /
SMILES | Rce1 inhib | GC-B act | GC-A act | Efflux pump inh | V-ATPase pH | NSD2 inh
COc1cc(/C(C)=N\NC(N)=S)cc(OC)c1OC | i | 2.8 | -3.3 | -0.1 | 6.2 | -0.9
Cc1cc(C(=O)O[C@@H]2CCC[C@]3(C(=O)N(Cc4ccccc4)c4ccccc43)[C@H]2NC(=O)CCc2ccccc2)no1 | / | 5.5 | -0.5 | / | / | /
COc1ccc(CNC(=S)OC2CCC23CCC(c2ccccc2)CC3)cc1 (stereo not given) | / | 4.4 | -1.2 | / | / | /
O=C(NCCCc1ccccc1)OC1CCC12CCC(c1ccccc1)CC2 (stereo not given) | / | 3.4 | 7.1 | / | / | /
COc1ccc(C(=O)/C=C/c2ccc(OC)cc2OC)c(O)c1 | + | -8.3 | -0.1 | -0.2 | -0.9 | /
O=C(OCC(=O)N1CCCc2ccccc21)c1cccc(C(F)(F)F)c1 | i | 0.8 | -1.3 | 0.0 | 3.0 | -1.8
COc1ccc(CN2CCCCC2C(=O)Nc2ccc(OC)c(OCC(C)C)c2)cc1OC (stereo not given) | + | 0.2 | 2.8 | 0.1 | -2.7 | -2.8
COc1ccc(Oc2c(Cl)cnn(-c3ccc(C(C)C)c(C)c3)c2=O)cc1 | / | 18.6 | 1.1 | / | / | /
O=C(COC(=O)/C=C/c1cn(-c2ccccc2)nc1-c1ccc2c(c1)OCCO2)NC1CCS(=O)(=O)C1 (stereo not given) | + | -11.6 | -2.7 | 0.0 | -3.0 | 0.8
COc1ccc(CCNC(=O)Cn2ncc3c2-c2cc(C)ccc2OC3)cc1 | / | -0.7 | -10.2 | / | / | -3.2
O=C(Nc1nc2c(F)cc(F)cc2s1)C1CC1 | i | -1.9 | 66.9* | -0.1 | 3.0 | /
Cc1nnc(C)c2c(C)n(/N=C/c3cc(Br)ccc3O)c(C)c12 | / | / | / | / | / | 9.0
COC(=O)C1CN(Cc2cn(Cc3ccccc3)nn2)CCS(=O)(=O)N1Cc1ccc(Cl)cc1 (stereo not given) | / | -5.9 | -4.3 | / | / | /
N#CCC[C@@H]1CC[C@]2(CCCN(Cc3ccc(Br)cc3)C2)O1 | / | -0.8 | -5.1 | / | / | /
Cc1cc(NC(=O)CCC(=O)N(Cc2ccco2)C(C(=O)NC2CCCC2)c2ccccc2F)no1 (stereo not given) | i | -1.0 | 2.0 | -0.3 | -0.1 | 1.7
COc1cc(C2NCC(c3ccc(Cl)cc3Cl)c3c2[nH]c2ccccc32)cc(OC)c1OC (stereo not given) | i | -11.3 | 85.6* | 0.0 | 2.5 | 0.4
CCOCCN1CCN(c2c(C)c(C)nc3cc(-c4cc(OC)cc(OC)c4)nn23)CC1 | i | -4.9 | 10.7 | 0.6 | 3.4 | /
Cc1ccc(C(=O)c2c3ccc(C(F)(F)F)cc3nn2CCC(N)=O)cc1 | + | -8.1 | -0.2 | -0.1 | -0.5 | /
O=C(O)c1ccc(C2NCC(c3ccccc3Cl)c3c2[nH]c2ccccc32)cc1 (stereo not given) | i | 0.0 | 54.0* | 0.0 | -1.8 | 4.4
CCC(C)NC(=O)Cc1ccc(-c2ccccc2)cc1 (stereo not given) | i | 5.7 | 7.3 | 1.3 | 87.6* | -0.3
Cc1cc(NC(=O)c2ccc(NS(=O)(=O)c3ccc(F)cc3)cc2)no1 | / | -6.1 | 0.7 | / | / | -0.3
Cc1ccc([C@@H]2[C@@H]3C(=O)N(c4ccccc4)C(=O)[C@@H]3[C@]3(C)C(=O)N(Cc4ccc(-c5ccccc5)cc4)CC(=O)N23)o1 | i | 0.3 | 49.1* | 0.0 | 0.1 | /
COc1ccc(CNCC#Cc2ccccc2)c(OC)c1 | / | 4.0 | -0.1 | / | / | /
COc1cccc2sc3ccc(C#CC4(O)CCCCC4)cc3c(=O)c12 | + | 3.9 | 1.5 | 0.1 | -1.1 | /
C[C@H](O)[C@@H]1CN2CCc3c([nH]c4c(-c5ccccc5)cccc34)[C@@H]2C[C@@H]1N(C)C(=S)NCCc1ccccc1 | / | -0.3 | 14.3 | / | / | /
CCC(=O)N1CCN(c2ccc(NC(=O)c3cc4ccccc4o3)cc2Cl)CC1 | + | 0.5 | -1.5 | 0.1 | -5.5 | /
O[C@@H]1[C@@H](O)[C@H](n2c3ccc(Cl)cc3c3ccc4c5cc(Cl)ccc5[nH]c4c32)OC[C@H]1O | / | -7.0 | -3.2 | / | / | /
COc1ccc(NS(=O)(=O)c2c(C)cc(C)cc2C)cc1 | + | -9.8 | -15.8 | 0.1 | -0.9 | 10.8
